This is part of a sample that, as a whole, favours compounds with a hit. Of some 79,000 tested, about 15% had one in any assay. The source made the active and inactive calls. Cut-off read from the data, not from the text of the source: active = growth inhibition above about 70%; inactive = the rest.
Experiments:
[1] = NCI Yeast Anticancer Drug Screen. Data for the rad50 strain (AID 155);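 note: 0% = growth of vehicle-only cultures of the same strain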; details: S. cerevisiae rad50 strain growth inhibition; at 50.0 µM; stronger effect = higher value
Procedure, shortened: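 A DNA repair-deficient yeast mutant serves as the test organism; compound-induced growth inhibition is calculated against vehicle-treated cells.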

[2] = NCI Yeast Anticancer Drug Screen. Data for the mec2-1 strain (AID 157); details: S. cerevisiae mec2-1 strain, at 50.0 µM, stronger effect = higher value
Procedure, shortened: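 Mutant yeast (mec2-1) grown with compound; growth inhibition relative to vehicle control reported.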

[3] = NCI Yeast Anticancer Drug Screen. Data for the sgs1 mgt1 strain (AID 161);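 note: 0% = growth of cultures given vehicle only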; details: S. cerevisiae sgs1 mgt1 strain, at 50.0 µM, stronger effect = higher value
Procedure, shortened: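 This yeast growth screen uses a strain with defined DNA-repair lesions; compound-treated growth is compared with vehicle-treated growth.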

[4] = NCI Yeast Anticancer Drug Screen. Data for the cln2 rad14 strain (AID 165);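 note: 0% = growth equal to vehicle treated cultures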; details: S. cerevisiae cln2 rad14 strain, at 50.0 µM, stronger effect = higher value
Procedure, shortened: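 Readout is yeast growth inhibition versus vehicle-treated controls, using a strain with cln2 and rad14 alterations exposed to compound.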

[5] = NCI Yeast Anticancer Drug Screen. Data for the bub3 strain (AID 167); details: S. cerevisiae bub3 mutant strain, at 50.0 µM, stronger effect = higher value
Procedure, shortened: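 Inhibition values come from growth of compound-treated mutant yeast normalised to vehicle-treated controls.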

[6] = NCI Yeast Anticancer Drug Screen. Data for the mlh1 rad18 strain (AID 175); details: S. cerevisiae mlh1 rad18 strain growth inhibition; at 50.0 µM; stronger effect = higher value
Procedure, shortened: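 Genetically defined yeast (DNA repair-deficient) exposed to compounds; growth inhibition determined relative to vehicle.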

Measured: growth inhibition

COC(=O)C1(OC(=O)Sc2ccccc2)CCN(C)CC1
inactive: [1] -19.8% | [2] -5.95% | [3] -7.15% | [4] 15.4% | [5] -7.55% | [6] -25.1%

O=C(O)CNC1=NCCN1
inactive: [1] -0.8% | [2] 2.5% | [3] -8.4% | [4] -41.4% | [5] -24.1% | [6] -3.2%

CC(C)(C)N=Cc1ccccc1[O-].CC(C)(C)N=Cc1ccccc1[O-].[Co+2]
inactive: [1] 4% | [2] 7.9% | [3] -14.5% | [4] 0.25% | [5] 3.6% | [6] -5.85%

Cn1c2ccccc2c2nn3cnnc3nc21
inactive: [1] 18.1% | [2] 41.3% | [3] -3.3% | [4] 25.5% | [5] 22.1% | [6] -1.95%

CC(=O)c1c(C)nc(SSc2nc(C)c(C(C)=O)c(-c3ccc(Cl)cc3)c2C#N)c(C#N)c1-c1ccc(Cl)cc1
inactive: [1] -30.8% | [2] -7.8% | [3] -15.9% | [4] 6.35% | [5] -26.2% | [6] -2.2%

O=C(/C=C/c1ccc(Cl)c(Cl)c1)c1ccc2ccccc2c1
inactive: [1] 28.2% | [2] 1.95% | [3] -3.7% | [4] -8.6% | [5] 11.2% | [6] 20.2%

CCNc1ccc2c(c1)C(=O)c1ccccc1-2
inactive: [1] 28.9% | [2] 7.5% | [3] 17.4% | [4] 3.6% | [5] -4.05% | [6] -0.05%

CSCCC(Nc1ncnc2nc[nH]c12)C(=O)O (stereo not drawn)
inactive: [1] -9.7% | [2] 3.05% | [3] 3.6% | [4] -12.7% | [5] 0.9% | [6] -9.5%

CC(=O)Oc1c(C)cc(C(=O)CO)cc1C
inactive: [1] 34.7% | [2] 15.4% | [3] 27.7% | [4] 6.75% | [5] 14.4% | [6] 31.8%

CN(C)c1ccc(C(=O)C2CCCCC2)cc1
inactive: [1] 29.1% | [2] 7.5% | [3] 13.6% | [4] -4.8% | [5] -5.2% | [6] 21.8%

NC1CCCCC1N.O=NN1CCCCCC1(P(=O)([O-])[O-])P(=O)([O-])[O-].[Na+].[Pt+2]
inactive: [1] -34.9% | [2] 20% | [3] -14.6% | [4] -19.3% | [5] -12.6% | [6] -10.4%

CS(=O)(=O)OC1C(OC(=O)c2ccccc2)OC(COC(=O)c2ccccc2)C1OC(=O)c1ccccc1 (stereo not drawn)
inactive: [1] 14.8% | [2] -13.6% | [3] 4.9% | [4] -28.7% | [5] 9.7% | [6] -13.8%

Cn1cnc([N+](=O)[O-])c1Sc1ccncc1S(N)(=O)=O
inactive: [1] -5.65% | [2] -14.4% | [3] 0.2% | [4] 2.1% | [5] 6.5% | [6] -9.15%

CC(=O)OC1COC(N2C(=O)C(=O)c3cc(Br)c([N+](=O)[O-])cc32)C(OC(C)=O)C1OC(C)=O (stereo not drawn)
inactive: [1] 14.3% | [2] 12.2% | [3] -10.6% | [4] -1.9% | [5] -9.6% | [6] 1.3%

O=C(COc1ccccc1)Nc1ccc(C(=O)O)cc1
inactive: [1] -2.95% | [2] -3.6% | [3] -3.35% | [4] 1.85% | [5] 22.1% | [6] 25.3%

CCOC(=O)C(c1ccsc1)C(C(=O)OCC)c1cccs1 (stereo not drawn)
inactive: [1] 3.3% | [2] 23.1% | [3] -4.95% | [4] -3.35% | [5] 25.6% | [6] 17%

CC(=O)Nc1ccccc1-c1nc2cccnc2[nH]c1=O
inactive: [1] -9.6% | [2] 6.15% | [3] 2.65% | [4] -5.35% | [5] -1.85% | [6] -11.9%

NNC(=O)c1cccc(C(=O)NN)n1
inactive: [1] 6.25% | [2] 4.9% | [3] 8.55% | [4] 5.85% | [5] 31.1% | [6] 15.1%

CC1=C(C(=O)Nc2ccccc2C)C(c2ccc(C3C(C(=O)Nc4ccccc4C)=CNC=C3C(=O)Nc3ccccc3C)cc2)C(C(=O)Nc2ccccc2C)=C(C)N1
inactive: [1] 29.3% | [2] 44.8% | [3] 28.9% | [4] 21% | [5] 50.4% | [6] 46%

CCOC(=O)c1c(OC)ccc2ccccc12
inactive: [1] 13.3% | [2] 10.7% | [3] 4% | [4] -29.9% | [5] 21.6% | [6] 0.35%

CCc1nc2c(c(=O)n(C)c(=O)n2C)n1C
inactive: [1] -2.65% | [2] -4.15% | [3] -8.45% | [4] -3.85% | [5] 2.85% | [6] -7.5%

C1CCN(CCC2CCCCN2)CC1 (stereo not drawn)
inactive: [1] -23.4% | [2] -32.4% | [3] -41.6% | [4] -33.2% | [5] -37.8% | [6] -28%

CCOC(=O)c1ccc(NC(=O)Oc2cc(C)c(Cl)c(C)c2)cc1
inactive: [1] 7.8% | [2] -3.4% | [3] 2.65% | [4] 6.35% | [5] 14.9% | [6] -3.65%

O=S(=O)(CS(=O)(=O)Nc1ccccc1)Nc1ccccc1
inactive: [1] 21.1% | [2] 26.9% | [3] 21.7% | [4] -4.45% | [5] 11.3% | [6] 21.3%

O=CC(NC(=O)OCc1ccccc1)C(O)C(O)C(O)CO (stereo not drawn)
inactive: [1] -15.3% | [2] 2.7% | [3] 1.75% | [4] -6.3% | [5] -15.9% | [6] -16.9%

CNc1ccccc1C(=O)N/N=C/c1ccc(O)c(OC)c1
inactive: [1] 3% | [2] 5.65% | [3] 0.85% | [4] 2.55% | [5] 37.4% | [6] -19.6%

COC(=O)C(=O)C(C(=O)C=C(C)C)C(=O)C(=O)Nc1cccc(C(C)=O)c1 (stereo not drawn)
inactive: [1] -18.4% | [2] -8.25% | [3] -14.7% | [4] 16.4% | [5] -13.2% | [6] -26.2%

CCN1CCCC(SC(=O)C(O)(c2ccccc2)c2ccccc2)C1 (stereo not drawn)
inactive: [1] -16.6% | [2] -5.75% | [3] -22.1% | [4] -15.2% | [5] -4.15% | [6] 0.15%

OC1c2ccccc2CC12Cc1ccccc1C2 (stereo not drawn)
inactive: [1] 36.1% | [2] 38.5% | [3] 37.3% | [4] 23.5% | [5] 26.6% | [6] 13.8%

NC(=O)C1C(=O)NC(=O)C1=O (stereo not drawn)
inactive: [1] -21.5% | [2] -17.9% | [3] -8.75% | [4] -7.7% | [5] -9.75% | [6] -22.4%

O=C1OC(=O)c2c(Br)c(Br)c(Br)c(Br)c21
inactive: [1] 5.9% | [2] 8.65% | [3] -16.4% | [4] -8.9% | [5] -10.9% | [6] 2.7%

COc1cc(C2c3cc4c(c(OC(=O)c5ccccn5)c3CC3COC(=O)C32)OCO4)cc(OC)c1OC (stereo not drawn)
inactive: [1] 8.1% | [2] 10.1% | [3] 11.6% | [4] -9.5% | [5] 13% | [6] 34%

Cn1c(=O)c2n[nH]nc2n(C)c1=O
inactive: [1] 7.25% | [2] -0.5% | [3] -0.35% | [4] -11.7% | [5] -14.8% | [6] 15.8%

Cc1cccc(C)c1N1C(=O)C(=O)C(c2nc3ccccc3s2)C(=Nc2cccc3c(=O)[nH][nH]c(=O)c23)C1=O (stereo not drawn)
inactive: [1] 30.5% | [2] 13.9% | [3] 17.6% | [4] 23.2% | [5] 0.95% | [6] 23.7%

C=C1CCc2ccccc2C1=O
inactive: [1] 23.4% | [2] -4% | [3] 4.25% | [4] -5.55% | [5] 7.15% | [6] 13.6%

COc1ccc(N)c(C(=O)CCNC(C)=O)c1
inactive: [1] -23.2% | [2] -9.7% | [3] -21.2% | [4] -7.05% | [5] -26.6% | [6] -25.4%

O=C(Cc1ccccc1C(=O)O)c1ccccc1
inactive: [1] -16.6% | [2] -18.6% | [3] -23.6% | [4] -24.4% | [5] -25.1% | [6] -13.3%

N#CC1(C(N)=O)OC1c1ccccc1Cl (stereo not drawn)
inactive: [1] -3.1% | [2] -18.1% | [3] 1.3% | [4] -37.3% | [5] -7.1% | [6] -16.9%

Reference: PubChem BioAssay (NCI)
